{"source": "PubChem BioAssay (Tox21)", "note": "Results filed as inconclusive are left out. Calls of active or inactive are those of the source. The call rests on the fitted dose curve; in most records, active means well fitted activation curve with a large enough effect in the signal ratio in the repeat runs (not every such curve was filed as active); inconclusive means weak or mixed curves, or effect the other way; inactive means flat fitted curve, though single readings scatter; the % refers to the signal ratio. On the % scale 0 is the no-effect control and ±100 the full control effect.", "data": [{"test": "qHTS assay to identify small molecule agonists of the endoplasmic reticulum stress response signaling pathway (AID 1159516)", "conditions": "ESRE-bla HeLa, ER stress beta-lactamase reporter, 5 h; series mostly up to 61 µM; activation: at the top concentration", "excerpt": "National Center for Advancing Translational Sciences [NCATS]\nNIH Chemical Genomics Center [NCGC]\nU.S. Environmental Protection Agency [EPA]\nNational Institutes of Environmental Health Sciences [NIEHS]\nNational Toxicology Program [NTP]\nU.S. Food and Drug Administration [FDA]\nEndoplasmic Reticulum (ER) plays an important role in cellular signaling, protein folding/maturation, stress response, lipid biosynthesis, calcium storage and release etc. Under stress conditions, proteins in ER misfold or unfold, and leading to the expression of ER stress responsive genes. ER stress has been associated with a variety of pathophysiological conditions such as cancer, inflammation, neurodegenerative diseases, diabetes, ischemic heart disease etc. To identify the compounds that induce ER stress response, an ER stress reporter cell line, CellSensor ESRE-bla HeLa (Life Technologies, Carlsbad, CA) containing a beta-lactamase reporter gene under control of the Endoplasmic reticulum Stress Response Element (ESRE) was used to screen Tox21 10K compound library.\nTox21 Assay Protocol Summary:\nESRE-bla HeLa cells were dispensed at 1,500 cells/6 uL of assay medium per well into black wall/clear-bottom 1536-well plates using a Multidrop Combi (ThermoFisher Scientific, Waltham, MA) dispenser. After the assay plates were incubated at 37 C and 5% CO2 for an overnight, 23 nL of compounds dissolved in DMSO, positive controls or DMSO only was transferred to the assay plate by a Pintool station (Kalypsys, San Diego, CA). The assay plates were incubated at 37 C and 5% CO2 for 5 hr. One uL of LiveBLAzer B/G FRET substrate (Life Technologies) was added using a Flying Reagent Dispenser (Aurora Discovery, San Diego, CA) and the plates were incubated at room temperature for 2 hr. Fluorescence intensity (405 nm excitation, 460 nm and 530 nm emissions) was measured using an Envision plate reader (PerkinElmer, Shelton, CT).", "values": [{"smiles": "C[C@](N)(Cc1ccc(O)cc1)C(=O)O", "activation": "0.0819% [at 6.95 µM] (inactive)"}, {"smiles": "CC1(C)C(O)C(C)(C)C1O", "note": "(stereo not given)", "activation": "1.3% (inactive)"}, {"smiles": "C=COCC1CCC(CO)CC1", "note": "(stereo not given)", "activation": "-1.5% (inactive)"}, {"smiles": "CCOC(=O)CC(C)=O", "activation": "0.0419% [at 78.8 µM] (inactive)"}, {"smiles": "CC(C)(C)c1nnc(NS(=O)(=O)c2ccccc2)s1", "activation": "-3.48% (inactive)"}, {"smiles": "COC(=O)C1=C(C)NC(C)=C(C(=O)OC)C1c1ccccc1[N+](=O)[O-]", "outcome": "inactive"}, {"smiles": "COC(=O)[C@@H](N)Cc1ccc(O)c(O)c1", "activation": "-0.984% (inactive)"}, {"smiles": "C[C@@H]1CCN(C(=O)[C@H](CCCN=C(N)N)NS(=O)(=O)c2cccc3c2NC[C@H](C)C3)[C@@H](C(=O)O)C1", "activation": "0.67% (inactive)"}, {"smiles": "Cn1cc(S(C)=O)c(=O)c2ccc(F)cc21", "note": "(stereo not given)", "activation": "1.94% (inactive)"}, {"smiles": "O=C(O)CCCl", "activation": "1.16% [at 78.8 µM] (inactive)"}, {"smiles": "CCC(C)C1CCCCC1=O", "note": "(stereo not given)", "activation": "3.79% (inactive)"}, {"smiles": "O=C(O)CN(CCOCCOCCN(CC(=O)O)CC(=O)O)CC(=O)O", "activation": "0.191% [at 0.628 µM] (inactive)"}, {"smiles": "CC(=O)CC(C)(C)C1CCCCC1", "activation": "1.02% (inactive)"}, {"smiles": "CCCC(=O)O[C@]1(C(=O)CO)CC[C@H]2[C@@H]3CCC4=CC(=O)CC[C@]4(C)[C@H]3[C@@H](O)C[C@@]21C", "activation": "-2.9% (inactive)"}, {"smiles": "CCCCCCOC(=O)CCCCC(=O)OCCCCCC", "activation": "1.53% (inactive)"}, {"smiles": "CCCCOCCOCCOCCCC", "activation": "2.44% (inactive)"}, {"smiles": "COCCCOCCCOC", "activation": "-1.95% (inactive)"}, {"smiles": "C[N+](C)(C)CC(O)CC(=O)[O-]", "note": "(stereo not given)", "activation": "0.195% (inactive)"}, {"smiles": "CCOC(=O)C(=O)OCC", "activation": "1.18% (inactive)"}, {"smiles": "NC(=O)c1ccc(N)cc1", "activation": "1.66% (inactive)"}, {"smiles": "Cc1ccc(=O)n(-c2ccccc2)c1", "activation": "-0.492% (inactive)"}, {"smiles": "N#Cc1ccc(C2CCCc3cncn32)cc1", "note": "(stereo not given)", "activation": "-0.432% [at 28.5 µM] (inactive)"}, {"smiles": "NC(=O)COCCN1CCN(C(c2ccccc2)c2ccc(Cl)cc2)CC1", "note": "(stereo not given)", "activation": "1.61% (inactive)"}, {"smiles": "CC(=O)N(CC(O)CO)c1c(I)c(C(=O)NCCO)c(I)c(C(=O)NCC(O)CO)c1I", "note": "(stereo not given)", "activation": "4.12% (inactive)"}, {"smiles": "Cc1cccc(C)c1NC(=O)C(C)N", "note": "(stereo not given)", "activation": "3.64% (inactive)"}, {"smiles": "Nc1ccc(S(=O)(=O)Nc2ccnn2-c2ccccc2)cc1", "activation": "-2.81% [at 28.5 µM] (inactive)"}, {"smiles": "N[C@H]1CN(c2c(F)cc3c(=O)c(C(=O)O)cn(C4C[C@H]4F)c3c2Cl)CC12CC2", "note": "(stereo not given in full)", "activation": "2.08% (inactive)"}, {"smiles": "CS(=O)(=O)O", "activation": "-0.233% [at 78.8 µM] (inactive)"}, {"smiles": "CN1CC(=O)NC1=N", "activation": "-0.0527% (inactive)"}, {"smiles": "N[C@@H](C(=O)N[C@@H]1C(=O)N2C(C(=O)O)=C(Cl)CS[C@H]12)c1ccccc1", "activation": "4.99% [at 6.95 µM] (inactive)"}, {"smiles": "O=C1OC(=O)C2CCCCC12", "note": "(stereo not given)", "activation": "0.704% (inactive)"}, {"smiles": "O=c1n(CCO)c(=O)n(CCO)c(=O)n1CCO", "activation": "-1.79% [at 78.8 µM] (inactive)"}, {"smiles": "CC(C[N+](C)(C)C)OC(N)=O", "note": "(stereo not given)", "activation": "2.81% (inactive)"}, {"smiles": "CC/C=C\\CC/C=C/CO", "activation": "-1.25% (inactive)"}, {"smiles": "CO[C@]12C[C@@H](COC(=O)c3cncc(Br)c3)CN(C)[C@@H]1Cc1cn(C)c3cccc2c13", "activation": "0.709% (inactive)"}, {"smiles": "O=C1CCCC(=O)C1", "activation": "-0.933% (inactive)"}, {"smiles": "CCS(=O)(=O)c1ccc(OC)c(C(=O)OC)c1", "activation": "5.71% (inactive)"}, {"smiles": "c1ccc([C@H]2CN3CCSC3=N2)cc1", "activation": "4.52% (inactive)"}, {"smiles": "N=C(N)c1ccccc1", "activation": "-1.33% (inactive)"}, {"smiles": "Cc1cnc(NS(=O)(=O)c2ccc(N)cc2)nc1", "activation": "-1.01% (inactive)"}]}]}
